Measurements from PubChem BioAssay (NCI).
About 79,000 compounds went through this panel and 15% of them were active in at least one assay; those are over-represented in the sample as a whole. Rule as the data show it: active = growth inhibition above about 70%; inactive = the rest.

Assays:
[1] = NCI Yeast Anticancer Drug Screen. Data for the rad50 strain (AID 155);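 also: 0% = growth of vehicle-only cultures of the same strain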; details: S. cerevisiae rad50 strain growth inhibition; at 50.0 µM; stronger effect = higher value
How it was run: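 DNA repair mutant yeast, compound exposure, growth read-out; inhibition is taken relative to vehicle.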

[2] = NCI Yeast Anticancer Drug Screen. Data for the mec2-1 strain (AID 157); details: S. cerevisiae mec2-1 strain, at 50.0 µM, stronger effect = higher value
How it was run: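 Compounds were applied to mec2-1 yeast cells. Their growth was then compared with that of vehicle-treated cultures to give growth inhibition.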

[3] = NCI Yeast Anticancer Drug Screen. Data for the sgs1 mgt1 strain (AID 161);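 also: 0% = growth of cultures given vehicle only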; details: S. cerevisiae sgs1 mgt1 strain, at 50.0 µM, stronger effect = higher value
How it was run: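 Compounds are added to genetically altered yeast, and growth is compared with cultures given vehicle alone to give percent inhibition.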

[4] = NCI Yeast Anticancer Drug Screen. Data for the cln2 rad14 strain (AID 165);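 also: 0% = growth equal to vehicle treated cultures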; details: S. cerevisiae cln2 rad14 strain, at 50.0 µM, stronger effect = higher value
How it was run: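 Strain: cln2 rad14 yeast, altered in cell cycle control and DNA damage repair. Read-out: growth inhibition vs vehicle.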

[5] = NCI Yeast Anticancer Drug Screen. Data for the bub3 strain (AID 167); details: S. cerevisiae bub3 mutant strain, at 50.0 µM, stronger effect = higher value
How it was run: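 In this screen, a yeast mutant lacking normal mitotic checkpoint function is challenged with compound. Relative growth versus vehicle gives the inhibition value.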

[6] = NCI Yeast Anticancer Drug Screen. Data for the mlh1 rad18 strain (AID 175); details: S. cerevisiae mlh1 rad18 strain growth inhibition; at 50.0 µM; stronger effect = higher value
How it was run: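 A repair-deficient yeast strain is exposed to test compound, and growth is scored relative to vehicle-treated controls.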

Measured: growth inhibition

CCOC(=O)/C(F)=C/c1ccc(C)cc1
inactive: [1] 20.6% | [2] -8.55% | [3] 3.85% | [4] 11.1% | [5] 0.15% | [6] 8.4%

Cc1ccc(C(=O)Nc2ccc([N+](=O)[O-])cc2)cc1
inactive: [1] 4.2% | [2] -6.75% | [3] -0.35% | [4] -2.75% | [5] -5.35% | [6] -2.95%

Cn1c(-c2ccc(/C=N/N=C(N)N)cc2)c[n+]2ccccc12
inactive: [1] 8.85% | [2] 4.3% | [3] 4% | [4] 0.8% | [5] -3.85% | [6] 32.5%

OC(COc1ccc2ccccc2c1)COc1ccc2ccccc2c1
inactive: [1] -8.55% | [2] -22.1% | [3] -7.85% | [4] -16.3% | [5] -11.6% | [6] -5.8%

O=C(COc1ccc(Cl)cc1)Nc1nccs1
inactive: [1] 4.95% | [2] 32% | [3] 26.6% | [4] 5.7% | [5] 20.4% | [6] 21.4%

CN(C)S(=O)(=O)N(C)C
inactive: [1] -1.55% | [2] 6.4% | [3] 15.4% | [4] 6.1% | [5] -8.45% | [6] 26.2%

O=C(O)C1CCCN1Cc1ccc2c(c1)OCO2 (stereo unspecified)
inactive: [1] -5.1% | [2] -19.6% | [3] -34% | [4] -3.5% | [5] -40.8% | [6] -36.8%

CC(=O)Oc1c(C)cc(C(=O)CO)cc1C
inactive: [1] 34.7% | [2] 15.4% | [3] 27.7% | [4] 6.75% | [5] 14.4% | [6] 31.8%

N#C/C(=C\N1CC(=O)NC1=S)c1nc2ccccc2s1
inactive: [1] 4.75% | [2] 8.45% | [3] -6.05% | [4] 23.3% | [5] 24.9% | [6] 19.2%

COc1cc2c(cc1OC)C(NC(C)C)CCCC2 (stereo unspecified)
inactive: [1] -7.6% | [2] 9.35% | [3] -13.8% | [4] -23.6% | [5] -7.7% | [6] -6.9%

CCOC1Oc2ccccc2-c2nc(C)c(C#N)cc21 (stereo unspecified)
inactive: [1] 1.65% | [2] 7.75% | [3] 15.9% | [4] -66.5% | [5] 15.8% | [6] 12.4%

O=C(O)C(c1ccccc1)C1(O)CC2CCC1C2 (stereo unspecified)
inactive: [1] -38% | [2] -45.5% | [3] -36.6% | [4] -10.7% | [5] -56% | [6] -54.5%

CN(C)C(=S)Oc1ccc([N+](C)(C)C)cc1
inactive: [1] -3.7% | [2] 3.55% | [3] 2.5% | [4] -4.6% | [5] 3.15% | [6] -1%

O=C(Nc1cc(Cl)ccc1Cl)c1ccc(Cl)cc1
inactive: [1] -1.3% | [2] -14.5% | [3] 4.45% | [4] -44% | [5] -9.7% | [6] -12.7%

COC(=O)N/N=C/c1oc(-c2ccccc2)c(-c2ccccc2)c1[N+](=O)[O-]
inactive: [1] -2.15% | [2] -12.6% | [3] 16.5% | [4] 20.8% | [5] -10.1% | [6] -8.2%

CC(=O)NC1(C)CC[C@H]2CC1C(C)=NC2(C)C (stereo partly specified)
inactive: [1] -13.2% | [2] -3.95% | [3] -6.9% | [4] 2.85% | [5] -8.15% | [6] -14.3%

Cc1ncc2c(n1)NC(=O)NC2
inactive: [1] 17.1% | [2] 13.5% | [3] -16.6% | [4] 0.9% | [5] -23.1% | [6] -13.9%

O=Cc1sccc1NC(=O)c1ccccc1
inactive: [1] 2.65% | [2] -14.6% | [3] -18% | [4] -18.1% | [5] -7.5% | [6] 9.15%

COc1ccc2c(c1OC)C(=O)O[C@@H]2[C@H]1c2c(cc3c(c2OC)OCO3)CCN1C
inactive: [1] 5.7% | [2] -28.9% | [3] -27.8% | [4] 6.75% | [5] -7.35% | [6] 11.3%

COc1cc(C(c2cc3c(cc2O)OCO3)n2ccnc2)cc(OC)c1OC (stereo unspecified)
inactive: [1] -15.2% | [2] 1.6% | [3] -13.1% | [4] 8.75% | [5] 2.9% | [6] 13.1%

CCOC(=O)c1ccc(NC(=S)N(CCC#N)C2CCCCC2)cc1
inactive: [1] 33.4% | [2] 7.2% | [3] 62.5% | [4] 27.1% | [5] 48.4% | [6] 30.9%
